According to article PMC5540273 (PLoS ONE, 2017):

test system: EPHB6
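Further: kd values determined as follow-up on hits from a single-replicate KINOMEscan panel screen.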

| SMILES | Kd |
| --- | --- |
| Nc1ncnc2occ(-c3ccc4c(c3)CCN4C(=O)Cc3cc(F)ccc3F)c12 [GSK2645446] | 0.5 µM |
| COC(=O)C(NC(=O)NC1CCN(c2ccnc(Nc3ccc(F)cc3)n2)C1)c1ccccc1 (centres unmarked) [GSK1379712] | 0.058 µM |
| FC(F)(F)c1ccccc1-c1cc(-c2c[nH]nc2-c2ccccn2)ccn1 [GW679396] | 8.5 µM |
| COc1ccc(Nc2nccc(N3CCC(NC(=O)C(C)c4ccc(Cl)cc4)CC3)n2)cc1 (centres unmarked) [GSK1379812] | > 10 µM |

test system: ERBB2

| SMILES | Kd |
| --- | --- |
| COc1cc2ncnc(Nc3cccc(Br)c3)c2cc1OC.Cl [GI230329] | 0.085 µM |
| Cn1cncc1-c1cc2c(Nc3ccc(OCc4ccccc4)cc3)ncnc2cn1 [GW281179] | 0.017 µM |
| CS(=O)(=O)CCNCc1nc(-c2ccc3ncnc(Nc4ccc5c(cnn5Cc5ccccc5)c4)c3c2)cs1.Cl.Cl [GW569716] | 0.0011 µM |
| CS(=O)(=O)CCNCc1nc(-c2ccc3ncnc(Nc4ccc(OCc5ccccc5)c(Cl)c4)c3c2)cs1.Cl [GW582764] | 0.004 µM |

test system: T1, ERK8
T1 construct: gene MAPK15

| SMILES | Kd |
| --- | --- |
| O=C(Nc1n[nH]c2cc(-c3ccsc3)ccc12)C1CC1 [SB-732932] | 0.048 µM |
| O=C(Nc1n[nH]c2nc(-c3cccs3)c(Br)cc12)C1CC1 [SB-735297] | 0.13 µM |
| Cc1cccc2c(-c3ccncn3)c(-c3ccc(F)cc3)nn12 [GW515532] | > 10 µM |

test system: GAK

| SMILES | Kd |
| --- | --- |
| c1ccc(-c2ccnc3[nH]ccc23)cc1 [SB-693578] | 3.7 µM |
| COc1cccc(C2=C(Nc3cc(Cl)c(O)c(Cl)c3)C(=O)NC2=O)c1 [SB-390767] | > 10 µM |
| COc1cc2ncnc(Nc3cccc(Br)c3)c2cc1OC.Cl [GI230329] | 0.029 µM |

test system: GSK3A

| SMILES | Kd |
| --- | --- |
| O=C(Nc1n[nH]c2nc(-c3ccco3)c(Br)cc12)C1CCN(Cc2ccccc2)C1.O=C(O)[C@H](O)[C@@H](O)C(=O)O (centres unmarked) [SB-742034] | 0.13 µM |
| O=C(Nc1n[nH]c2nc(-c3cccs3)c(Br)cc12)C1CCCC1 [SB-743341] | 0.062 µM |
| COc1ccc(CSc2nnc(-c3ccc4ncsc4c3)o2)cc1C(F)(F)F | 0.079 µM |
| O=c1cc(N2CCOCC2)nc2n(Cc3ccccc3F)ccn12 [GSK2297428] | > 10 µM |
| COc1ccc(CSc2nnc(-c3ccc4nccn4c3)o2)cc1C(F)(F)F | 0.25 µM |
| O=C(Nc1n[nH]c2nc(-c3cccs3)c(Br)cc12)C1CC1 [SB-735297] | 0.091 µM |

test system: GSK3B

| SMILES | Kd |
| --- | --- |
| O=C(Nc1n[nH]c2nc(-c3cccs3)c(Br)cc12)C1CCCC1 [SB-743341] | 0.12 µM |
| COc1ccc(CSc2nnc(-c3ccc4ncsc4c3)o2)cc1C(F)(F)F | 0.039 µM |
| COc1ccc(CSc2nnc(-c3ccc4nccn4c3)o2)cc1C(F)(F)F | 0.022 µM |
